Results published in the supplement of paper PMC8728848.
The full list was thinned out, with the strongest signals kept by preference.

Legend:
Assay in all cases: glycan array binding signal (z-score within array); higher = stronger binding
Conditions in all cases: glycan notation: IUPAC condensed, linker removed
[1] = biological target: Gal(b1-4)GlcNAc(b1-3)[Gal(b1-4)GlcNAc(b1-6)]Gal(b1-4)GlcNAc
In short: (§1)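 Glycan array binding is given as a within-array Z-score, which can be read as non-binding when negative. The arrays, 3228 of them, came from the Consortium for Functional Glycomics database and were retained only where the protein sequence was available. Z-scores were averaged across arrays of the same protein sequence at different concentrations or buffers and across linkers.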

[2] = biological target: Gal3S(b1-4)[Fuc(a1-3)]Glc6S
In short: as §1

[3] = biological target: GalNAc(b1-4)GlcNAc(b1-2)Man(a1-3)[GalNAc(b1-4)GlcNAc(b1-2)Man(a1-6)]Man(b1-4)GlcNAc(b1-4)GlcNAc
In short: as §1

[4] = biological target: GlcNAc(a1-4)Gal(b1-4)GlcNAc
In short: as §1

[5] = biological target: GlcNAc(b1-2)[GlcNAc(b1-4)]Man(a1-3)[GlcNAc(b1-2)Man(a1-6)]Man(b1-4)GlcNAc(b1-4)GlcNAc
In short: as §1

[6] = biological target: GlcNAc(b1-3)Gal(b1-4)GlcNAc(b1-3)Gal(b1-4)GlcNAc(b1-3)Gal(b1-4)GlcNAc(b1-3)Gal(b1-4)GlcNAc(b1-2)[GlcNAc(b1-3)Gal(b1-4)GlcNAc(b1-3)Gal(b1-4)GlcNAc(b1-3)Gal(b1-4)GlcNAc(b1-3)Gal(b1-4)GlcNAc(b1-6)]Man(a1-6)[GlcNAc(b1-3)Gal(b1-4)GlcNAc(b1-3)Gal(b1-4)GlcNAc(b1-3)Gal(b1-4)GlcNAc(b1-3)Gal(b1-4)GlcNAc(b1-2)Man(a1-3)]Man(b1-4)GlcNAc(b1-4)[Fuc(a1-6)]GlcNAc
In short: as §1

GlcNAc(b1-3)GalNAc = biological target: GlcNAc(b1-3)GalNAc
In short: as §1

[7] = biological target: GlcNAc(b1-3)[GlcNAc(b1-4)][GlcNAc(b1-6)]GlcNAc
In short: as §1

[8] = biological target: GlcNAc(b1-3)[GlcNAc(b1-6)]GalNAc
In short: as §1

Kdn(a2-3)Gal(b1-4)Glc = biological target: Kdn(a2-3)Gal(b1-4)Glc
In short: as §1

MurNAc(b1-4)GlcNAc = biological target: MurNAc(b1-4)GlcNAc
In short: as §1

[9] = biological target: Neu5Ac(a2-3)Gal(b1-3)GalNAc
In short: as §1

[10] = biological target: Neu5Ac(a2-3)Gal(b1-3)GalNAc(b1-4)[Neu5Ac(a2-3)]Gal(b1-4)Glc
In short: as §1

[11] = biological target: Neu5Ac(a2-3)Gal(b1-3)GlcNAc(b1-2)Man(a1-3)[Neu5Ac(a2-3)Gal(b1-3)GlcNAc(b1-2)Man(a1-6)]Man(b1-4)GlcNAc(b1-4)GlcNAc
In short: as §1

[12] = biological target: Neu5Ac(a2-3)Gal(b1-3)GlcNAc(b1-2)[Neu5Ac(a2-3)Gal(b1-3)GlcNAc(b1-4)]Man(a1-6)[Neu5Ac(a2-3)Gal(b1-3)GlcNAc(b1-2)Man(a1-3)]Man(b1-4)GlcNAc(b1-4)GlcNAc
In short: as §1

[13] = biological target: Neu5Ac(a2-3)Gal(b1-3)GlcNAc6S
In short: as §1

[14] = biological target: Neu5Ac(a2-3)Gal(b1-3)[Fuc(a1-4)]GlcNAc
In short: as §1

[15] = biological target: Neu5Ac(a2-3)Gal(b1-3)[Fuc(a1-4)]GlcNAc(b1-3)Gal(b1-4)[Fuc(a1-3)]GlcNAc
In short: as §1

[16] = biological target: Neu5Ac(a2-3)Gal(b1-4)GlcNAc(b1-3)Gal(b1-4)GlcNAc(b1-3)Gal(b1-4)GlcNAc(b1-2)Man(a1-3)[Neu5Ac(a2-3)Gal(b1-4)GlcNAc(b1-3)Gal(b1-4)GlcNAc(b1-3)Gal(b1-4)GlcNAc(b1-2)Man(a1-6)]GalNAc
In short: as §1

[17] = biological target: Neu5Ac(a2-3)Gal(b1-4)GlcNAc(b1-6)[Neu5Ac(a2-3)Gal(b1-3)]GalNAc
In short: as §1

[18] = biological target: Neu5Ac(a2-6)Gal(b1-4)GlcNAc(b1-2)Man
In short: as §1

[19] = biological target: Neu5Ac(a2-6)Gal(b1-4)GlcNAc(b1-2)Man(a1-3)[Neu5Ac(a2-6)Gal(b1-4)GlcNAc(b1-2)Man(a1-6)]Man(b1-4)GlcNAc(b1-4)[Fuc(a1-6)]GlcNAc
In short: as §1

[20] = biological target: Neu5Ac(a2-6)GlcNAc(b1-4)GlcNAc
In short: as §1

[21] = biological target: Neu5Ac(a2-8)Neu5Ac(a2-8)Neu5Ac
In short: as §1

[22] = biological target: Neu5Ac9Ac(a2-3)Gal(b1-3)GlcNAc
In short: as §1

B1: rCnSL-proB (Clitocybe nebularis) (protein)
chain: PTFSPIFALLAFLPFGTLASLLPQTQLVFRINPNLPGPNDVFVGYRGTNNVVGAIYERDGIKDTPMNNGADAELGPGSYITDDLFTAQIFASGSAGNNPGTTATVCKIYADGVQWRGAPKGYLPVLYFGNGQAAEQTRQTYLQGLDIPGTAIRFANLAKTPNQGPTAPRQMVVPSGGLQTLLKASCFPANHAALPQVLSYFNVRAALPPGWNIRTGPEFPNWTN
glycan array binding signal (z-score) [1]: -0.283 | glycan array binding signal (z-score) [2]: 0.549 | glycan array binding signal (z-score) [3]: 3.38 | glycan array binding signal (z-score) [4]: -0.308 | glycan array binding signal (z-score) [5]: -0.133 | glycan array binding signal (z-score) [6]: 0.742 | glycan array binding signal (z-score) (GlcNAc(b1-3)GalNAc): -0.757 | glycan array binding signal (z-score) [7]: -0.62 | glycan array binding signal (z-score) [8]: -0.668 | glycan array binding signal (z-score) (Kdn(a2-3)Gal(b1-4)Glc): -1.27 | glycan array binding signal (z-score) (MurNAc(b1-4)GlcNAc): -0.477 | glycan array binding signal (z-score) [9]: -0.437 | glycan array binding signal (z-score) [10]: -0.343 | glycan array binding signal (z-score) [11]: 3.69 | glycan array binding signal (z-score) [12]: 0.146 | glycan array binding signal (z-score) [13]: 0.395 | glycan array binding signal (z-score) [14]: -0.555 | glycan array binding signal (z-score) [15]: 0.025 | glycan array binding signal (z-score) [16]: 4.43 | glycan array binding signal (z-score) [17]: -0.239 | glycan array binding signal (z-score) [18]: 0.328 | glycan array binding signal (z-score) [19]: 0.037 | glycan array binding signal (z-score) [20]: -0.255 | glycan array binding signal (z-score) [21]: -0.203 | glycan array binding signal (z-score) [22]: -0.873
